Inconclusive results are not listed. Values without a mark were called inactive. Active and inactive are the calls of the source. Calls come from the whole dose curve; as a rule, active = well fitted cell-killing curve with a large enough effect in the repeat runs; inconclusive = weak or mixed curves, or effect the other way; inactive = flat fitted curve, though single readings scatter.
assay: cAMP Responsive Elements (CRE) small molecule antagonists, cell-based qHTS assay: qHTS cell viability counter screen (AID 2060913); conditions: CRE-bla HEK293T viability, CellTiter-Glo luminescence, 5 h; series mostly up to 92.4 µM; viability change, negative = cytotoxic: at the top concentration; note: nearly all actives have a fitted effect of over 40% in size
Summary of the method: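 Cytotoxicity counter screen multiplexed with the CRE-bla antagonist read: HEK293T cells in DMEM with dialyzed FBS and 25 mM HEPES were treated 3 hrs under 0.25 uM final NKH477, then viability measured by CellTiter-Glo luminescence.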
% is set by controls: 0 for no effect and ±100 for the full control effect.

Row | Compound | viability change, negative = cytotoxic | Potency
1 | Oc1ccc(Cl)c2cccnc12 | -0.214% [at 42.5 µM] | –
2 | CC1(C)O[C@@H]2C[C@H]3[C@@H]4CCC5=CC(=O)CC[C@]5(C)[C@@]4(F)[C@@H](O)C[C@]3(C)[C@]2(C(=O)CCl)O1 | -0.459% [at 42.5 µM] | –
3 | CC(C)C(=O)OCC(C)(C)C(O)C(C)C (stereo not given) | 4.92% | –
4 | CCCCC/C=C\C/C=C\CCCCCCCC(=O)OC | – | inactive
5 | CCCCC(CC)COC(=O)CCCCC(=O)OCC(CC)CCCC (stereo not given) | – | inactive
6 | O=C(O)Cn1cnnn1 | -0.795% [at 42.5 µM] | –
7 | O=c1[nH]cnc2[nH]ncc12 | – | inactive
8 | O=C1c2ccccc2S(=O)(=O)N1CCCCN1CCN(c2ncccn2)CC1 | -0.621% [at 42.5 µM] | –
9 | O=c1[nH]c(=O)n([C@H]2C[C@H](O)[C@@H](CO)O2)cc1I | -3.18% [at 42.5 µM] | –
10 | CCN1CCN(C(=O)N[C@@H](C(=O)N[C@@H]2C(=O)N3[C@@H]2SC(C)(C)[C@H]3C(=O)O)c2ccccc2)C(=O)C1=O | 1.07% [at 42.5 µM] | –
11 | CCC(C)=O | 4.98% | –
12 | Cc1ncc([N+](=O)[O-])n1CC(O)CCl (stereo not given) | -0.776% [at 42.5 µM] | –
13 | CNCC[C@H](Oc1cccc2ccccc12)c1cccs1 | -2.02% [at 42.5 µM] | –
14 | Cc1ccc(OC(=O)c2ccccc2O)cc1 | 0.077% | –
15 | CC(=O)O[C@@H]1CC2C3CCc4cc(OC(=O)c5ccccc5)ccc4C3CCC2(C)[C@H]1OC(C)=O (stereo not given in full) | 0.987% [at 42.5 µM] | –
16 | CCOC(=O)C(C)Oc1ccc(Oc2cnc3cc(Cl)ccc3n2)cc1 (stereo not given) | – | inactive
17 | OC[C@H]1O[C@@H]2O[C@H]3[C@H](O)[C@@H](O)[C@@H](O[C@H]4[C@H](O)[C@@H](O)[C@@H](O[C@H]5[C@H](O)[C@@H](O)[C@@H](O[C@H]6[C@H](O)[C@@H](O)[C@@H](O[C@H]7[C@H](O)[C@@H](O)[C@@H](O[C@H]8[C@H](O)[C@@H](O)[C@@H](O[C@H]1[C@H](O)[C@H]2O)O[C@@H]8CO)O[C@@H]7CO)O[C@@H]6CO)O[C@@H]5CO)O[C@@H]4CO)O[C@@H]3CO | – | inactive
18 | O=S(=O)(O)c1cc(S(=O)(=O)O)c2ccc3c(S(=O)(=O)O)cc(S(=O)(=O)O)c4ccc1c2c43 | 3.35% [at 18.9 µM] | –
19 | CC1COc2c(N3CCN(C)CC3)c(F)cc3c(=O)c(C(=O)O)cn1c23 (stereo not given) | 1.84% [at 42.5 µM] | –
20 | Cc1cc(C)c(/C=C2\C(=O)Nc3ccccc32)[nH]1 | 1.34% [at 42.5 µM] | –

Row | Compound | viability change, negative = cytotoxic | Potency
21 | CC(C)NCC(O)c1ccc2ccccc2c1 (stereo not given) | 0.877% [at 42.5 µM] | –
22 | C[n+]1ccn(CCO)c1 | – | inactive
23 | CCc1cnc(C(=O)O)c(C(=O)O)c1 | 2.9% | –
24 | CCCCCCCC/C=C\CCCCCCCC(=O)OCCO | 15.7% | –
25 | C#CC(O)C(CC)CCCC (stereo not given) | -0.528% | –
26 | NC[C@H]1O[C@H](O[C@H]2[C@H](O[C@@H]3O[C@H](CO)[C@@H](O)[C@H]3O)C(O)[C@H](N)C[C@@H]2N)[C@H](N)[C@@H](O)[C@@H]1O (stereo not given in full) | 2.15% [at 8.39 µM] | –
27 | O=C(O)C1(C(=O)Nc2ccc(Cl)cc2Cl)CC1 | -10.4% | –
28 | COc1ccc2cccc(CCNC(C)=O)c2c1 | -1.08% [at 42.5 µM] | –
29 | O=C(CCCCCCC(=O)Nc1ccccc1)NO | 3.91% [at 42.5 µM] | –
30 | CCCN1CCCC[C@H]1C(=O)Nc1c(C)cccc1C | 2.77% [at 42.5 µM] | –
31 | Cc1cccc(C)c1NC(=O)CN1CCCCCC1 | -0.252% [at 42.5 µM] | –
32 | O=C(/C=C/c1ccc(O)c(O)c1)O[C@@H]1C[C@](O)(C(=O)O)C[C@@H](O)[C@H]1O | -0.246% | –
33 | O=C(OCCOCCOC(=O)c1ccccc1)c1ccccc1 | – | inactive
34 | Cn1cc(S(C)=O)c(=O)c2ccc(F)cc21 (stereo not given) | 2.55% [at 42.5 µM] | –
35 | CCCCCCCCCCCCS | – | inactive
36 | CC(N)CN (stereo not given) | 3.14% | –
37 | c1ccc(CN(CC2=NCCN2)c2ccccc2)cc1 | 1.89% [at 42.5 µM] | –
38 | CCCCCCCC(OC)OC | 1.7% [at 42.5 µM] | –
39 | COc1ccccc1Oc1c(NS(=O)(=O)c2ccc(C(C)(C)C)cc2)nc(-c2ncccn2)nc1OCCO | 4.3% [at 42.5 µM] | –
40 | CC(=O)OCCC(C)CC(C)(C)C (stereo not given) | -1.83% | –

From PubChem BioAssay (Tox21)
